From article PMC7862700, “An all-to-all approach to the identification of sequence-specific readers for epigenetic DNA modifications on cytosine”

Columns and labels:
Experiment in all cases: DAPPL (digital affinity profiling via proximity ligation, sequencing); 10 mM Tris-HCl pH 7.5, 50 mM NaCl, 1 mM DTT, 4% glycerol, room temperature, 30 min; GST-TFs on glutathione beads, 16-mer random dsDNA library, 0.1% formaldehyde crosslink after washing; high values mean tight binding
[1] = molecular target: T1, FEV (Homo sapiens, UniProt Q99581 1-238); conditions: protein: recombinant; tags: N-terminal GST; dsDNA, one strand shown
T1 sequence: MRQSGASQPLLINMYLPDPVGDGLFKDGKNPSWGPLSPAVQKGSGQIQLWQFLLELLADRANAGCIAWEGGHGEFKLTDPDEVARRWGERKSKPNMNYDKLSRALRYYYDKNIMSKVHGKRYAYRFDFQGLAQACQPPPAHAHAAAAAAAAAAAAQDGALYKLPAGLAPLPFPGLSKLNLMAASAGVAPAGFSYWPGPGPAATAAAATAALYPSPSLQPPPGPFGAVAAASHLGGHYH
Outline: (§1)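 Beads coated with glutathione captured GST-fused human transcription factors that had been expressed in yeast, and the factors were then given DNA barcodes and pooled with a tag-only sample. The pools were incubated with 200 nmole of a random double-stranded 16-mer DNA library in Tris/NaCl/DTT/glycerol buffer for 30 min at room temperature, washed, crosslinked with 0.1% formaldehyde and proximity-ligated with BsaI/T4 ligase at 37 °C for 1 h. PCR amplification and Illumina NextSeq500 sequencing came last. Binding signal is each hexamer's read frequency for a factor divided by its frequency for the tag-only sample.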

[2] = molecular target: ETV5 (Homo sapiens, UniProt P41161 1-510); conditions: protein: recombinant; tags: N-terminal GST; dsDNA, one strand shown
Outline: as §1

[3] = molecular target: HSF1 (Homo sapiens, UniProt Q00613 1-529); conditions: protein: recombinant; tags: N-terminal GST; chain copies: 3; dsDNA, one strand shown
Outline: as §1

[4] = molecular target: T2, SPIC (Homo sapiens, UniProt Q8N5J4 1-248); conditions: protein: recombinant; tags: N-terminal GST; dsDNA, one strand shown
T2 sequence: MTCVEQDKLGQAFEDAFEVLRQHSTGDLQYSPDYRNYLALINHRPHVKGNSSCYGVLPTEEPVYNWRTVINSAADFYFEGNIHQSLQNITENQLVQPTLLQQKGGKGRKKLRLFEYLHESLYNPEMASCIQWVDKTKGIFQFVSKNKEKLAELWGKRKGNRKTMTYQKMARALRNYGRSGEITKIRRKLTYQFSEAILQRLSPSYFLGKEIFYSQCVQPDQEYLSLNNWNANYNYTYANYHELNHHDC
Outline: as §1

[5] = molecular target: ELF4 (Homo sapiens, UniProt Q99607 1-663); conditions: protein: recombinant; tags: N-terminal GST; dsDNA, one strand shown
Outline: as §1

[6] = molecular target: T3, ELK4 (Homo sapiens, UniProt P28324-2 1-405); conditions: protein: recombinant; tags: N-terminal GST; dsDNA, one strand shown
T3 sequence: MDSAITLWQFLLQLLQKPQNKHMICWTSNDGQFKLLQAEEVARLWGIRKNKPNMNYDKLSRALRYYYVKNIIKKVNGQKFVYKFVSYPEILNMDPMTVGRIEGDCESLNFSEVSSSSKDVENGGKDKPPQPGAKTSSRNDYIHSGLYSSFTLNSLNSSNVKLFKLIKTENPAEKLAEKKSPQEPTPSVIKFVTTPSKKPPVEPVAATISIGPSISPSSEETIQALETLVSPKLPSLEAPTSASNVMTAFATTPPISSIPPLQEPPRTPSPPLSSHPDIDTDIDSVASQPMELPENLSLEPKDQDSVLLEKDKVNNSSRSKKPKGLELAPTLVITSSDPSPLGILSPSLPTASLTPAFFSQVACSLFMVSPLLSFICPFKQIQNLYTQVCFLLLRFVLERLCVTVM
Outline: as §1

[7] = molecular target: T4, ETV2 (Homo sapiens, UniProt O00321 1-342); conditions: protein: recombinant; tags: N-terminal GST; dsDNA, one strand shown
T4 sequence: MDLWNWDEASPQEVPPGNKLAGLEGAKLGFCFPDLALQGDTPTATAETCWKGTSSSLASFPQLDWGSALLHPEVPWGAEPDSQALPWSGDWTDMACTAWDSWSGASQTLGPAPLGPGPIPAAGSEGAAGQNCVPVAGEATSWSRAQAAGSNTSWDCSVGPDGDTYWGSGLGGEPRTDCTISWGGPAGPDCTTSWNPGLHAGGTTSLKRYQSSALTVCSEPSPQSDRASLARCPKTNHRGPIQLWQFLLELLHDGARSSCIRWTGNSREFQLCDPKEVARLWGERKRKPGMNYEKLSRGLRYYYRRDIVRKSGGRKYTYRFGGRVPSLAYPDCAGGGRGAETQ
Outline: as §1

[8] = molecular target: T5, ELF3 (Homo sapiens, UniProt P78545 1-371); conditions: protein: recombinant; tags: N-terminal GST; dsDNA, one strand shown
T5 sequence: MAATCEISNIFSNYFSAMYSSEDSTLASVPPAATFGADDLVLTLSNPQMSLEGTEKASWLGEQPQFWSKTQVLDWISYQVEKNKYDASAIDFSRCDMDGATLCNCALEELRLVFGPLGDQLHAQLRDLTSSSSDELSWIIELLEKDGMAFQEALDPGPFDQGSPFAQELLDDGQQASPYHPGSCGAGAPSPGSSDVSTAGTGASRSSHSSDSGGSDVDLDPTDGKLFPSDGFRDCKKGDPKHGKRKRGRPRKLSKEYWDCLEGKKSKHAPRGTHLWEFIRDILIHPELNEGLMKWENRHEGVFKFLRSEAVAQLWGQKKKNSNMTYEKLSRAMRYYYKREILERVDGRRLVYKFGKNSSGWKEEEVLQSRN
Outline: as §1

[9] = molecular target: CRX (Homo sapiens, UniProt O43186 1-299); conditions: protein: recombinant; tags: N-terminal GST; dsDNA, one strand shown
Outline: as §1

[10] = molecular target: ETV1 (Homo sapiens, UniProt P50549 1-477); conditions: protein: recombinant; tags: N-terminal GST; dsDNA, one strand shown
Outline: as §1

[11] = molecular target: T6, ERF (Homo sapiens, UniProt P50548 1-548); conditions: protein: recombinant; tags: N-terminal GST; dsDNA, one strand shown
T6 sequence: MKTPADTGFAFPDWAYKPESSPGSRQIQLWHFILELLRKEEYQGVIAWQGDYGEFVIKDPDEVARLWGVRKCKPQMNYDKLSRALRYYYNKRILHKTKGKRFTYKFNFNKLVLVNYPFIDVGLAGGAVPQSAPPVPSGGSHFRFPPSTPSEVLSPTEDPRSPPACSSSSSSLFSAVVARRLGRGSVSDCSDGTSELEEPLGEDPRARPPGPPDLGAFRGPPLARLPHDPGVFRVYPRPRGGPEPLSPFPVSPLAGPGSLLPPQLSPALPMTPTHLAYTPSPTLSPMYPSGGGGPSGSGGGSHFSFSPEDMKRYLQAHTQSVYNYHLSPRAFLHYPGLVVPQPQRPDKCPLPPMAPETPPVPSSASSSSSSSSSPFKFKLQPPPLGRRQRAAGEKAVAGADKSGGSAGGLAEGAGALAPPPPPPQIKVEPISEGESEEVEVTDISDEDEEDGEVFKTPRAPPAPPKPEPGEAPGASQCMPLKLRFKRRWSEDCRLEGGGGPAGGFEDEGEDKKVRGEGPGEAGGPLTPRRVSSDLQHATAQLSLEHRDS
Outline: as §1

[12] = molecular target: T7, ETV3L (Homo sapiens, UniProt Q6ZN32 1-361); conditions: protein: recombinant; tags: N-terminal GST; dsDNA, one strand shown
T7 sequence: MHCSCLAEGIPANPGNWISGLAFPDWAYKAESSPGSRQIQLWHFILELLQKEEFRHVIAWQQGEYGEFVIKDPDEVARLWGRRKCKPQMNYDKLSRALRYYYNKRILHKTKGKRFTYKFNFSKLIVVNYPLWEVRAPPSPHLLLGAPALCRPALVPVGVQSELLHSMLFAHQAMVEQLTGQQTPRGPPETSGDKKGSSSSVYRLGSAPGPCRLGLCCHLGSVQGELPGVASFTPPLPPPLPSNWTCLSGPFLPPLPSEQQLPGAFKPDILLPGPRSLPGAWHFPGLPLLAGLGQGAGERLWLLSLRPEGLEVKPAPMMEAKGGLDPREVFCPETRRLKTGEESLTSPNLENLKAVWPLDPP
Outline: as §1

[13] = molecular target: T8, ETS2 (Homo sapiens, UniProt P15036 1-469); conditions: protein: recombinant; tags: N-terminal GST; dsDNA, one strand shown
T8 sequence: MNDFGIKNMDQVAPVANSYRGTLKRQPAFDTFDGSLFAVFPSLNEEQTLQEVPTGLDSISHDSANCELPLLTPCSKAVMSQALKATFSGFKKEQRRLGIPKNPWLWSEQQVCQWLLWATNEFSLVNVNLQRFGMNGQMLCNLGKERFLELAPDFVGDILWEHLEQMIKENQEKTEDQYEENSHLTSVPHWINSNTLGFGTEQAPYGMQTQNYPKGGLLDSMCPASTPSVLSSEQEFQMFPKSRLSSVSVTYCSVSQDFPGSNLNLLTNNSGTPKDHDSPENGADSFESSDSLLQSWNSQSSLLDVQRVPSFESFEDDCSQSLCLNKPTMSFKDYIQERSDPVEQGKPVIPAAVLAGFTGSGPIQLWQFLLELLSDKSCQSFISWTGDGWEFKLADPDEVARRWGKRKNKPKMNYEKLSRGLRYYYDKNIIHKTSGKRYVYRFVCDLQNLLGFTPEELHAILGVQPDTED
Outline: as §1

[14] = molecular target: T9, SPDEF (Homo sapiens, UniProt O95238 1-335); conditions: protein: recombinant; tags: N-terminal GST; dsDNA, one strand shown
T9 sequence: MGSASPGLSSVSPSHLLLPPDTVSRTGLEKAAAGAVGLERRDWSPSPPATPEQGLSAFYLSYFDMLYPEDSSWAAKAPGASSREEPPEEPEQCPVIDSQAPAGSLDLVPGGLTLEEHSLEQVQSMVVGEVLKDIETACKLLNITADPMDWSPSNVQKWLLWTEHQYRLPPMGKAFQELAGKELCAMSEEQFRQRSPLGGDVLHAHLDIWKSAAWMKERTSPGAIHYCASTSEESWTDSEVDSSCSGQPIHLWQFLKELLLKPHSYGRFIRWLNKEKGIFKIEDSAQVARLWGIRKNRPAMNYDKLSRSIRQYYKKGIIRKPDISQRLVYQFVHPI
Outline: as §1

[15] = molecular target: T10, ETV7 (Homo sapiens, UniProt Q9Y603 1-341); conditions: protein: recombinant; tags: N-terminal GST; dsDNA, one strand shown
T10 sequence: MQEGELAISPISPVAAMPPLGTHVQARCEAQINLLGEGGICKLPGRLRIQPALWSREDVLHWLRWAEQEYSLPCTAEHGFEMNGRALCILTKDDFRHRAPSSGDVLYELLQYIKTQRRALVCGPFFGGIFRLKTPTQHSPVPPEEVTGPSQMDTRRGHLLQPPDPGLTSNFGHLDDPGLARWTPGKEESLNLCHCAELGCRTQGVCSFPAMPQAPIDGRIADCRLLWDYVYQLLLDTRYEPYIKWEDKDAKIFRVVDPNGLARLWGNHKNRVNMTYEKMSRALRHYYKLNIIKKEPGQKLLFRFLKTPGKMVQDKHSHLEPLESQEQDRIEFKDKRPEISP
Outline: as §1

[16] = molecular target: T11, ELF5 (Homo sapiens, UniProt Q9UKW6-2 1-255); conditions: protein: recombinant; tags: N-terminal GST; dsDNA, one strand shown
T11 sequence: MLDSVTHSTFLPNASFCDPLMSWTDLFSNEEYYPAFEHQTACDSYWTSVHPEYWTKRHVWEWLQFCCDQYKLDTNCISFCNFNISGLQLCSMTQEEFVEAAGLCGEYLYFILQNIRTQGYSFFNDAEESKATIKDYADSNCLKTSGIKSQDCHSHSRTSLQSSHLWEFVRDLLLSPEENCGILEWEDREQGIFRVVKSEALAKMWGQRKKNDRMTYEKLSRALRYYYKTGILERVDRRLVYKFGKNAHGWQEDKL
Outline: as §1

[17] = molecular target: T12, ETV3 (Homo sapiens, UniProt P41162-2 1-143); conditions: protein: recombinant; tags: N-terminal GST; dsDNA, one strand shown
T12 sequence: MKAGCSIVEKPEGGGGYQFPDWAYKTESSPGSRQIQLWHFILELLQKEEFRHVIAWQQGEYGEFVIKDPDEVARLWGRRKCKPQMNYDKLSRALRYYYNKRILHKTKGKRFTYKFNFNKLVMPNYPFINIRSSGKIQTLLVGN
Outline: as §1

[18] = molecular target: ETV6 (Homo sapiens, UniProt P41212 1-452); conditions: protein: recombinant; tags: N-terminal GST; dsDNA, one strand shown
Outline: as §1

Chain of ETV6 (P41212 whole entry): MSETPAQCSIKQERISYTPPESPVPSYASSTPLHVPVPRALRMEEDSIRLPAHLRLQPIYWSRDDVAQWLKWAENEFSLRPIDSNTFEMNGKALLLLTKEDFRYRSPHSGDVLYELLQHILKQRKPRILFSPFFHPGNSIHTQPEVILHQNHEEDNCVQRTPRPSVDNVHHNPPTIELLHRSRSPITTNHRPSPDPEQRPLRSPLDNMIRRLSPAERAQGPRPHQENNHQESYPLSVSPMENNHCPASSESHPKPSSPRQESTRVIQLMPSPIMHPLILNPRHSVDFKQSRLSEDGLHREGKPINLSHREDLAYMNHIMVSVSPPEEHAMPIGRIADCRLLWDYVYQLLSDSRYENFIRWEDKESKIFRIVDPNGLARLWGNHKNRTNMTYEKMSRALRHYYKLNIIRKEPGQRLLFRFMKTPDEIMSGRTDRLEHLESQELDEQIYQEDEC
Chain of CRX (O43186 whole entry): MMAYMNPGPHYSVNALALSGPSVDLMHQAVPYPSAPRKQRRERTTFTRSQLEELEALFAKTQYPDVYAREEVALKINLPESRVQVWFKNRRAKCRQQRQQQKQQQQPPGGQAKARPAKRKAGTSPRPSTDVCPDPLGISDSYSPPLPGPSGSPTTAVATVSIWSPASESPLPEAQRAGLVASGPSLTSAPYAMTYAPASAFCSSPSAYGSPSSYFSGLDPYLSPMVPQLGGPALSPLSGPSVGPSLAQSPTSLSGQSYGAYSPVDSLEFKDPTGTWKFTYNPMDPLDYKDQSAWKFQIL
Chain of ETV1 (P50549 whole entry): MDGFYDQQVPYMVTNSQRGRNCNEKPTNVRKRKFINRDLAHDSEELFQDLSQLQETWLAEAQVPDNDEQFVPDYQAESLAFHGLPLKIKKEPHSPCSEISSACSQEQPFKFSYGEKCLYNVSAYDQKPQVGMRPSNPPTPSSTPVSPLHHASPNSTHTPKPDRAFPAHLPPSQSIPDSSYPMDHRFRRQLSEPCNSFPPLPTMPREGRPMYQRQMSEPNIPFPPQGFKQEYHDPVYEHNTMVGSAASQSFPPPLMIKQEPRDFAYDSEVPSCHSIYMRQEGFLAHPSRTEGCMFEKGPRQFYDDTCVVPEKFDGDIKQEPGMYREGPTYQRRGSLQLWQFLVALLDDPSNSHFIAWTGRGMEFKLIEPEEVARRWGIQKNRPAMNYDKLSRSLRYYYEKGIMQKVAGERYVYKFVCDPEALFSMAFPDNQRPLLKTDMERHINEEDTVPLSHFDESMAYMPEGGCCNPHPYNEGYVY
Chain of ELF4 (Q99607 whole entry): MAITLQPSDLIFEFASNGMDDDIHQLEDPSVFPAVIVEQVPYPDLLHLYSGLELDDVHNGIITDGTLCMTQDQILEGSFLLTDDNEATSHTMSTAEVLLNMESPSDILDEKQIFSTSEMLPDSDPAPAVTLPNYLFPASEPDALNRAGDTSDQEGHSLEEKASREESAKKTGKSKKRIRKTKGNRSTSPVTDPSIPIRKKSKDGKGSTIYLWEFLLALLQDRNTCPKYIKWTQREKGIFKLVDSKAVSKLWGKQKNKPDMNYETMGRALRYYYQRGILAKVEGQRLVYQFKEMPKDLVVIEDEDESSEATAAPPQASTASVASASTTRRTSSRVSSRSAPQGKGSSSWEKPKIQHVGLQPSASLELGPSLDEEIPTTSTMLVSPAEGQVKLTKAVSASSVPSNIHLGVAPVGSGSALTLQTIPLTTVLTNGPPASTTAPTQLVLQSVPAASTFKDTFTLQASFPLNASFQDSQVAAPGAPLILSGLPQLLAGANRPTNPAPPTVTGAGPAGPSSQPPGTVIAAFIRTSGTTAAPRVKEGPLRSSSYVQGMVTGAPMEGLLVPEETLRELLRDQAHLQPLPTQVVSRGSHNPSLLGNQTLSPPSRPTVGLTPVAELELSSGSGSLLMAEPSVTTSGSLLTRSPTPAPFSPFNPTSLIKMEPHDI
Chain of ETV5 (P41161 whole entry): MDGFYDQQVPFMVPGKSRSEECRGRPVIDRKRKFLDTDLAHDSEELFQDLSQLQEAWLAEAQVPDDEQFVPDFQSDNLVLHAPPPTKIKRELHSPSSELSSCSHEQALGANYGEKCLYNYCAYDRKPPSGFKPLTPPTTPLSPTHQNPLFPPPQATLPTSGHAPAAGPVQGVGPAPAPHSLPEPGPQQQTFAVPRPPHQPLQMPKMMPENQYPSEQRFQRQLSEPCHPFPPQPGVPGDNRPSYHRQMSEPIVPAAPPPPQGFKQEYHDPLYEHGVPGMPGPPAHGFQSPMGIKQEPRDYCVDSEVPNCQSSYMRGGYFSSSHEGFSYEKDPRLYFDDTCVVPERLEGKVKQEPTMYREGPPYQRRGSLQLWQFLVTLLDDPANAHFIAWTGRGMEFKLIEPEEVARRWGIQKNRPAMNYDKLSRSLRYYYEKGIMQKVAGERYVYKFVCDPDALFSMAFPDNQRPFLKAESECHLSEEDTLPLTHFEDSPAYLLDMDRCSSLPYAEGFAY
Chain of HSF1 (Q00613 whole entry): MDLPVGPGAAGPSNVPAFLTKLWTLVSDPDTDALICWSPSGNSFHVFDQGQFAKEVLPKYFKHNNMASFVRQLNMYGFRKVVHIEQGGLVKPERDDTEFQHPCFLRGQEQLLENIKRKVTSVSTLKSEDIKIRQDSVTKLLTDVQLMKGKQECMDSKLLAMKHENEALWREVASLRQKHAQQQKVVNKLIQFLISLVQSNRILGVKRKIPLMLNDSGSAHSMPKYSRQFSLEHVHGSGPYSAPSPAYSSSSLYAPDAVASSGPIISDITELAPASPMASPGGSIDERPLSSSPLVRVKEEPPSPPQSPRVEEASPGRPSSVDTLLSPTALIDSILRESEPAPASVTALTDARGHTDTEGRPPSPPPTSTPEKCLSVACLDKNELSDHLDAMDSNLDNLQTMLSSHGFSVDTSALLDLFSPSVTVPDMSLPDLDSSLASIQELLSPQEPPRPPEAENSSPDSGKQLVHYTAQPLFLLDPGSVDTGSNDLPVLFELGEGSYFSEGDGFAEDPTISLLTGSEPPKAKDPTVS

ACAATA
binding signal [1]: 1.13 fold enrichment (6-mer frequency, TF over GST control) | binding signal [2]: 1.15 fold enrichment (6-mer frequency, TF over GST control) | binding signal [3]: 1.16 fold enrichment (6-mer frequency, TF over GST control) | binding signal [4]: 1.12 fold enrichment (6-mer frequency, TF over GST control) | binding signal [5]: 1.16 fold enrichment (6-mer frequency, TF over GST control) | binding signal [6]: 1.22 fold enrichment (6-mer frequency, TF over GST control) | binding signal [7]: 1.2 fold enrichment (6-mer frequency, TF over GST control) | binding signal [8]: 1.33 fold enrichment (6-mer frequency, TF over GST control) | binding signal [9]: 1.19 fold enrichment (6-mer frequency, TF over GST control) | binding signal [10]: 1.13 fold enrichment (6-mer frequency, TF over GST control) | binding signal [11]: 1.21 fold enrichment (6-mer frequency, TF over GST control) | binding signal [12]: 1.14 fold enrichment (6-mer frequency, TF over GST control) | binding signal [13]: 1.15 fold enrichment (6-mer frequency, TF over GST control) | binding signal [14]: 1.15 fold enrichment (6-mer frequency, TF over GST control) | binding signal [15]: 1.07 fold enrichment (6-mer frequency, TF over GST control) | binding signal [16]: 1.09 fold enrichment (6-mer frequency, TF over GST control) | binding signal [17]: 1.21 fold enrichment (6-mer frequency, TF over GST control) | binding signal [18]: 1.18 fold enrichment (6-mer frequency, TF over GST control)
